Data reported in paper PMC7862700, “An all-to-all approach to the identification of sequence-specific readers for epigenetic DNA modifications on cytosine”.

Assays:
Experiment in all cases: DAPPL (digital affinity profiling via proximity ligation, sequencing); 10 mM Tris-HCl pH 7.5, 50 mM NaCl, 1 mM DTT, 4% glycerol, room temperature, 30 min; GST-TFs on glutathione beads, 16-mer random dsDNA library, 0.1% formaldehyde crosslink after washing; high values mean tight binding
Details in all cases: protein: recombinant; tags: N-terminal GST; dsDNA, one strand shown
FLI1 = molecular target: T1, FLI1 (Homo sapiens, UniProt Q01543 1-452)
T1 sequence: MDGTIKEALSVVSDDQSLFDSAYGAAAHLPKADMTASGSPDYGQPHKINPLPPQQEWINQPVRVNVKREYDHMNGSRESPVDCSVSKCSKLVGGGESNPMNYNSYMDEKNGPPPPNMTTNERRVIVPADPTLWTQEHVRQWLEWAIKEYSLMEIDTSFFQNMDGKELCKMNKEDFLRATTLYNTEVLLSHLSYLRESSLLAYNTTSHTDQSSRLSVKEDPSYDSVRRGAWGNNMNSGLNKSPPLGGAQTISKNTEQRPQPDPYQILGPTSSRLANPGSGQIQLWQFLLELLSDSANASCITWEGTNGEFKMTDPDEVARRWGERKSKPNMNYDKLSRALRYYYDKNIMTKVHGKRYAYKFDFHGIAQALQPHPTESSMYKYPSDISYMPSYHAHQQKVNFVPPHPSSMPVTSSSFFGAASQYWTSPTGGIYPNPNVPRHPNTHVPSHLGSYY
Summary of the method: (§1)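 Binding signal is each hexamer's read frequency for a factor divided by its frequency in the tag-only sample. The factors were GST-fused human transcription factors from yeast, captured on glutathione beads, DNA-barcoded and pooled with that sample. Pools were incubated with 200 nmole of a random double-stranded 16-mer DNA library in Tris/NaCl/DTT/glycerol buffer at room temperature for 30 min, then washed, crosslinked with 0.1% formaldehyde, proximity-ligated with BsaI/T4 ligase (1 h, 37 °C), PCR-amplified and sequenced on an Illumina NextSeq500.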

ELK1 = molecular target: T2, ELK1 (Homo sapiens, UniProt P19419 1-428)
T2 sequence: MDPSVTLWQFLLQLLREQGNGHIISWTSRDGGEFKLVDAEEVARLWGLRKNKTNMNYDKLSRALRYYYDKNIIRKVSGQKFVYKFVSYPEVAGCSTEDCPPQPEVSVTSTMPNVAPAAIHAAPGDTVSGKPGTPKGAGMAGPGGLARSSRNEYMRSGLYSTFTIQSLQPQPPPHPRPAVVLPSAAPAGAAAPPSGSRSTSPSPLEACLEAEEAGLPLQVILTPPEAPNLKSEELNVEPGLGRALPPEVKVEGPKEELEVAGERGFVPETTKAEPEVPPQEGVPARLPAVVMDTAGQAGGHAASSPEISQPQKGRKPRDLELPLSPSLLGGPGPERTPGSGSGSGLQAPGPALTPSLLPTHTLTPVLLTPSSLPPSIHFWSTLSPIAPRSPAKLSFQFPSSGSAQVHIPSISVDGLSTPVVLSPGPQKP
Summary of the method: as §1

GABPA = molecular target: T3, GABPA (Homo sapiens, UniProt Q06546 1-454)
T3 sequence: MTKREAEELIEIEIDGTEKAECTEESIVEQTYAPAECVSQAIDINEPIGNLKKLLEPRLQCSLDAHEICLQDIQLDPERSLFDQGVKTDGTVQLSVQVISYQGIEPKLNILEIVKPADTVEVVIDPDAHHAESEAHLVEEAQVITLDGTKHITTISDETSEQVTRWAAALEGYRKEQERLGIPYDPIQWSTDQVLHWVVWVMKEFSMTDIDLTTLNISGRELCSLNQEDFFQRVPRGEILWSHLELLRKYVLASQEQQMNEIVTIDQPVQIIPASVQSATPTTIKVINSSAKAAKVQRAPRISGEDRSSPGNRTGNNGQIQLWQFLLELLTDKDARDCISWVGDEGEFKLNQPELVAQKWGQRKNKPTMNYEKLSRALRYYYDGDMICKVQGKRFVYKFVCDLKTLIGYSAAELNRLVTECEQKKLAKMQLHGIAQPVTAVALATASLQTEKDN
Summary of the method: as §1

ERG = molecular target: T4, ERG (Homo sapiens, UniProt P11308 1-479)
T4 sequence: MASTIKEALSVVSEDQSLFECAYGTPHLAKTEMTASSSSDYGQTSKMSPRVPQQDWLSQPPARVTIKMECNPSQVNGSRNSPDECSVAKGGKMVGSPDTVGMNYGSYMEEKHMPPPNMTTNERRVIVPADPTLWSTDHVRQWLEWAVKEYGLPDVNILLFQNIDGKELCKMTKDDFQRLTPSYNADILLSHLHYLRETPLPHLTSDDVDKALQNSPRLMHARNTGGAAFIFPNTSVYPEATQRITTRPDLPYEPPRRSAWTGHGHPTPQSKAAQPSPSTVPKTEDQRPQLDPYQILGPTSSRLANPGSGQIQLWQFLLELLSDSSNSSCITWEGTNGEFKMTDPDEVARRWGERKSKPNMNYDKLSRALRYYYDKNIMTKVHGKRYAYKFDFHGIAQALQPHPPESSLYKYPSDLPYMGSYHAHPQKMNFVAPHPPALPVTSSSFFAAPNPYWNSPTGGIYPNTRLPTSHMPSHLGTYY
Summary of the method: as §1

ELF1 = ELF1 (Homo sapiens, UniProt P32519 1-619)
Summary of the method: as §1

EHF = molecular target: T5, EHF (Homo sapiens, UniProt Q9NZC4 1-300)
T5 sequence: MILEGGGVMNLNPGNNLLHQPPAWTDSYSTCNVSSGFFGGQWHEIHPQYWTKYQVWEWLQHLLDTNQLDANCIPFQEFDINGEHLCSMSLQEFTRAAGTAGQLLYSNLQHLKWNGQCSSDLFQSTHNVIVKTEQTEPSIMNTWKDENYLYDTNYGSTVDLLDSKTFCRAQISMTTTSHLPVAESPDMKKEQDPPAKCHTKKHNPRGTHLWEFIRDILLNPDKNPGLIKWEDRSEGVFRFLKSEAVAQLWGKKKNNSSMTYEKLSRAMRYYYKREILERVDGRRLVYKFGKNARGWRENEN
Summary of the method: as §1

SPI1 = SPI1 (Homo sapiens, UniProt P17947 1-270)
Summary of the method: as §1

SPIB = SPIB (Homo sapiens, UniProt Q01892 1-262)
Summary of the method: as §1

ELK3 = molecular target: T6, ELK3 (Homo sapiens, UniProt P41970 1-407)
T6 sequence: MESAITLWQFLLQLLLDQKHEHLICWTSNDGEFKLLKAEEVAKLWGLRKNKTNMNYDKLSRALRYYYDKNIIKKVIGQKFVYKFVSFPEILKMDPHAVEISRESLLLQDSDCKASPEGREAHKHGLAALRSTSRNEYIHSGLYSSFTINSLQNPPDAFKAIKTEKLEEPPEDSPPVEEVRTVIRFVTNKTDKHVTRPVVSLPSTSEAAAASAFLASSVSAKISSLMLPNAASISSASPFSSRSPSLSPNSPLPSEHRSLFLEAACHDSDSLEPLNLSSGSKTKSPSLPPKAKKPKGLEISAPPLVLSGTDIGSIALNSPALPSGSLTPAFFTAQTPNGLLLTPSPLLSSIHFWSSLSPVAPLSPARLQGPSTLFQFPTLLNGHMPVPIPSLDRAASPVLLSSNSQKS
Summary of the method: as §1

Sequence of ELF1 (P32519 whole entry): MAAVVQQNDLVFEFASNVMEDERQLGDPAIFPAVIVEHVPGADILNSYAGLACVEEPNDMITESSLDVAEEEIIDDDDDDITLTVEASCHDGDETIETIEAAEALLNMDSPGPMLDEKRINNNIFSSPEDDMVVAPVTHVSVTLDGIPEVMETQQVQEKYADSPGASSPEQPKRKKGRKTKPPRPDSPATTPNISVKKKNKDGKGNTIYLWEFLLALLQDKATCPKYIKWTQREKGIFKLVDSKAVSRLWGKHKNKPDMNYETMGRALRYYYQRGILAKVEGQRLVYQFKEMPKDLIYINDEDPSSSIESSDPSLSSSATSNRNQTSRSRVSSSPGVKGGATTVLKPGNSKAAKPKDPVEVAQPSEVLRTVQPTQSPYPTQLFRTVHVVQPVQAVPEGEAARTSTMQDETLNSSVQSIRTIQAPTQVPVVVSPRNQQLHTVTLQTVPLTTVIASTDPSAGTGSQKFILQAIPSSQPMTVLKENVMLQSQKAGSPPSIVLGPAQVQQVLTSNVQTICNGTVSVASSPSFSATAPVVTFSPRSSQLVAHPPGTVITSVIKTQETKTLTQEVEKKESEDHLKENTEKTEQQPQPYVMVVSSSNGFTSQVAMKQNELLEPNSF
Sequence of SPIB (Q01892 whole entry): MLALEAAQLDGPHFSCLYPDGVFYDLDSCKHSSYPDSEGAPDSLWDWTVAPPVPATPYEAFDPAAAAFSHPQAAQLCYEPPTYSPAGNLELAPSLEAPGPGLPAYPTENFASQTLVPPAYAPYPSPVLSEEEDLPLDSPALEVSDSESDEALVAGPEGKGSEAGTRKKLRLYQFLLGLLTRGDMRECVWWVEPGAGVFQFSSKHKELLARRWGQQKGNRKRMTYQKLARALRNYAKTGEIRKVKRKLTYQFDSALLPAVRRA

Sequence	binding signal (FLI1)	binding signal (ELK1)	binding signal (GABPA)	binding signal (ERG)	binding signal (ELF1)	binding signal (EHF)	binding signal (SPI1)	binding signal (SPIB)	binding signal (ELK3)
GATTAT	1.04 fold enrichment (6-mer frequency, TF over GST control)	1.1 fold enrichment (6-mer frequency, TF over GST control)	1.1 fold enrichment (6-mer frequency, TF over GST control)	1.06 fold enrichment (6-mer frequency, TF over GST control)	1.02 fold enrichment (6-mer frequency, TF over GST control)	1.09 fold enrichment (6-mer frequency, TF over GST control)	1.03 fold enrichment (6-mer frequency, TF over GST control)	1.11 fold enrichment (6-mer frequency, TF over GST control)	1.07 fold enrichment (6-mer frequency, TF over GST control)
TTATGC	1.34 fold enrichment (6-mer frequency, TF over GST control)	1.34 fold enrichment (6-mer frequency, TF over GST control)	1.22 fold enrichment (6-mer frequency, TF over GST control)	1.31 fold enrichment (6-mer frequency, TF over GST control)	1.15 fold enrichment (6-mer frequency, TF over GST control)	1.43 fold enrichment (6-mer frequency, TF over GST control)	1.34 fold enrichment (6-mer frequency, TF over GST control)	1.26 fold enrichment (6-mer frequency, TF over GST control)	1.16 fold enrichment (6-mer frequency, TF over GST control)
GATGTT	1.28 fold enrichment (6-mer frequency, TF over GST control)	1.34 fold enrichment (6-mer frequency, TF over GST control)	1.27 fold enrichment (6-mer frequency, TF over GST control)	1.28 fold enrichment (6-mer frequency, TF over GST control)	1.25 fold enrichment (6-mer frequency, TF over GST control)	1.32 fold enrichment (6-mer frequency, TF over GST control)	1.25 fold enrichment (6-mer frequency, TF over GST control)	1.2 fold enrichment (6-mer frequency, TF over GST control)	1.22 fold enrichment (6-mer frequency, TF over GST control)
CGTTTC	1.76 fold enrichment (6-mer frequency, TF over GST control)	1.68 fold enrichment (6-mer frequency, TF over GST control)	1.69 fold enrichment (6-mer frequency, TF over GST control)	1.98 fold enrichment (6-mer frequency, TF over GST control)	1.71 fold enrichment (6-mer frequency, TF over GST control)	1.83 fold enrichment (6-mer frequency, TF over GST control)	1.79 fold enrichment (6-mer frequency, TF over GST control)	1.75 fold enrichment (6-mer frequency, TF over GST control)	1.72 fold enrichment (6-mer frequency, TF over GST control)
TTCCTG	2.3 fold enrichment (6-mer frequency, TF over GST control)	2.3 fold enrichment (6-mer frequency, TF over GST control)	2.17 fold enrichment (6-mer frequency, TF over GST control)	2.59 fold enrichment (6-mer frequency, TF over GST control)	2.22 fold enrichment (6-mer frequency, TF over GST control)	2.23 fold enrichment (6-mer frequency, TF over GST control)	2.64 fold enrichment (6-mer frequency, TF over GST control)	2.36 fold enrichment (6-mer frequency, TF over GST control)	2.28 fold enrichment (6-mer frequency, TF over GST control)
CTTAGA	1.13 fold enrichment (6-mer frequency, TF over GST control)	1.11 fold enrichment (6-mer frequency, TF over GST control)	1.17 fold enrichment (6-mer frequency, TF over GST control)	1.09 fold enrichment (6-mer frequency, TF over GST control)	1.08 fold enrichment (6-mer frequency, TF over GST control)	1.1 fold enrichment (6-mer frequency, TF over GST control)	1.11 fold enrichment (6-mer frequency, TF over GST control)	1.11 fold enrichment (6-mer frequency, TF over GST control)	1.02 fold enrichment (6-mer frequency, TF over GST control)
AGCTTC	1.64 fold enrichment (6-mer frequency, TF over GST control)	1.86 fold enrichment (6-mer frequency, TF over GST control)	1.71 fold enrichment (6-mer frequency, TF over GST control)	1.83 fold enrichment (6-mer frequency, TF over GST control)	1.66 fold enrichment (6-mer frequency, TF over GST control)	1.83 fold enrichment (6-mer frequency, TF over GST control)	1.74 fold enrichment (6-mer frequency, TF over GST control)	1.78 fold enrichment (6-mer frequency, TF over GST control)	2.06 fold enrichment (6-mer frequency, TF over GST control)
CGACTC	1.37 fold enrichment (6-mer frequency, TF over GST control)	1.42 fold enrichment (6-mer frequency, TF over GST control)	1.53 fold enrichment (6-mer frequency, TF over GST control)	1.39 fold enrichment (6-mer frequency, TF over GST control)	1.45 fold enrichment (6-mer frequency, TF over GST control)	1.43 fold enrichment (6-mer frequency, TF over GST control)	1.35 fold enrichment (6-mer frequency, TF over GST control)	1.56 fold enrichment (6-mer frequency, TF over GST control)	1.43 fold enrichment (6-mer frequency, TF over GST control)
